Compounds with a hit are over-represented: about 12% of the library has one in this group of screens.
Pf growth 48h = Primary qHTS for delayed death inhibitors of the malarial parasite plastid, 48 hour incubation; actives 5.9% (n = 310,000); Potency, µM (doses to about 28.7 µM), inactives show top-dose activity change, negative = inhibition, actives largely listed as inhibitors; P. falciparum luciferase growth in erythrocytes, 48 h; note: % is set by controls: 0 for no effect and ±100 for the full control effect
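In quantitative HTS format, infected erythrocytes bearing luciferase-reporter parasites were treated for a single generation at 37 C. Luminescence after adding detection reagent served as the growth measure.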
NS1 inh = qHTS Assay for Inhibitors of Influenza NS1 Protein Function. Potency, µM (top dose mostly 46.1 µM), without a hit: at the highest dose activity, positive = more growth. actives 0.4% (n = 270,000); calls by dose curve; note: actives are rising curves; nearly all actives have a fitted effect of over 50% in size
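Recovery from NS1-induced slow growth read by OD600 in budding yeast switched to galactose assay medium (pH 6.0, -URA) at 1:100 dilution. Compound 23 nl per well; the matching strain lacking NS1 serves as control.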
SARS PLpro yeast = qHTS of Yeast-based Assay for SARS-CoV PLP | S. cerevisiae expressing SARS-CoV PLpro, growth rescue | Potency, µM (top dose mostly 32.9 µM), for inactives: at the highest dose activity, positive = growth rescue, most hits filed as activators | actives 0.19% (n = 330,000) | AID 485353, 2010; calls by dose curve; note: 0% is about no effect; nearly all actives have a fitted effect of over 55% in size
HCV inh = qHTS Assay for Inhibitors of Hepatitis C Virus (HCV); actives 3.4% (n = 340,000); Huh7.5.1 HCVcc-Cre infection, luciferase reporter, 44 h; Potency, µM (top dose mostly 41.8 µM), without a hit: at the top dose activity change, negative = inhibition, hits mostly inhibitors; AID 651820, 2012; note: % is set by controls: 0 for no effect and ±100 for the full control effect
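Antiviral activity was scored by luciferase reporter output from cells infected with HCVcc-Cre (~0.5 moi) in presence of compound, 44 h infection period, cells seeded 1,000/well 4 h prior.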
AMA1-RON2 inh = qHTS for Inhibitors of AMA1-RON; Towards Development of Antimalarial Drug Lead: Primary Screen; Plasmodium falciparum AMA1 (3D7) - RON2 peptide interaction; AlphaScreen AMA1-biotinylated RON2 peptide binding; Potency, µM (series often up to 58.2 µM), for the others: at the top dose activity change, negative = inhibition, usual class: inhibitors; actives 0.2% (n = 360,000);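 note: 0% = vehicle wells and -100% = peptide control; nearly all actives have a fitted effect of over 45% in size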
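AMA1 (3D7) with his tag at 25 nM final met compounds first, then biotinylated RON2 peptide at 25 nM; detection used donor plus acceptor beads, 10 µg/mL apiece, read by AlphaScreen after 30 min at room temperature.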
Pf growth 96h = Primary qHTS for delayed death inhibitors of the malarial parasite plastid, 96 hour incubation; Potency, µM (top dose mostly 28.7 µM), for inactives: top-dose activity change, negative = inhibition, actives largely listed as inhibitors; actives 6.9% (n = 320,000); AID 504834, 2011; P. falciparum luciferase reporter growth, 96 h; note: % is set by controls: 0 for no effect and ±100 for the full control effect
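Delayed-death screen, second-generation endpoint: infected erythrocytes, 2% hematocrit, 0.05% parasitemia final; 96 hours at 37 C, 5% CO2; luciferase detection reagent; luminescence decrease equals reduced growth.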
* marks the source's active call; other numbers are inactive results; ? = inconclusive; . = no result given; [ ] = remark or other dose. Unless noted, calls come from the whole dose curve; as a rule, active = well fitted curve in the direction sought with a large enough effect; inconclusive = small, poorly fitted or top-dose-only effect, or another doubt; inactive = no such curve, though single readings can be large; an effect the other way counts as inactive or inconclusive. Potency is the fitted concentration of half-maximal effect.

SMILES	Pf growth 48h	NS1 inh	SARS PLpro yeast	HCV inh	AMA1-RON2 inh	Pf growth 96h
COc1ccc(-n2nnnc2SC(C)C(N)=O)cc1 (stereo not given)	1%	-2%	-6%	16%	-4%	12µM*
CC(=O)N1c2ccc(S(=O)(=O)N3CCC(C(=O)NCc4ccc(N(C)C)cc4)CC3)cc2CC1C (stereo not given)	-19%	4%	0%	?	-9%	-17%
Cc1ccc(NC(=O)C/C(N)=N/OC(=O)Nc2cccc(C)c2)cc1	35%	.	-5%	-6%	23%	38%
CCOc1ccc(C(C(=O)NC2CCCCC2)N(C(=O)Cc2cccs2)c2ccc(-n3cnnn3)c(OC)c2)cc1 (stereo not given)	10µM*	14%	?	-6%	-8%[11.6 µM]	7.4µM*
CN(CCC#N)C(=O)COC(=O)c1ccccc1C(=O)c1ccc(Cl)c([N+](=O)[O-])c1	-23%	.	-2%	2.8µM*	2%	-23%
CC(=O)Nc1ccc(NC(=O)c2ccc(OCc3c(C)noc3C)cc2)cc1	.	.	-4%	2%	2%	.
CCCCN1C(=O)NC(=O)C2(Cc3c(nc4ccccn4c3=O)N3CCc4ccccc4C32)C1=O (stereo not given)	?	-53%	6%	5%	9%	-57%
Cc1nc(NC(=O)C(C)(C)C)sc1-c1nc(N)sc1-n1cc(-c2ccccc2)nn1	.	.	.	.	-2%	.
CC(=O)N1c2ccc(S(=O)(=O)N3CCCC3)cc2CC1C(=O)NCc1ccc(N(C)C)cc1 (stereo not given)	-13%	-3%	3%	2%	14%	6.6µM*
N#CCc1ccc(NC(=O)c2ccc(S(=O)(=O)N3CCCC3)cc2)cc1	?	-6%	-1%	14µM*	4%	-3%
Cc1nn(Cc2ccccc2Cl)c2sc(C(=O)NCc3ccc4c(c3)OCO4)cc12	.	?	1%	?	-11%	12µM*
CCc1ccc(NC(=O)CSc2nc3cc(C(=O)OC)ccc3c(=O)n2Cc2ccco2)cc1	34%	4%	-4%	13%	-12%	-12%
Cc1cc(OI)c(C(C)C)cc1-c1cc(C(C)C)c(OI)cc1C	?	.	.	.	.	6.7µM*
COc1ccc(C=O)cc1COc1ccccc1F	23%	-12%	8%	9%	5%	8.3µM*
Cc1ccc2cc3cc(C(=O)NCCN4CCOCC4)oc3nc2c1	?	1%	-19%	-29%	6%	?
O=S(=O)(Cc1ccccc1)NCc1cccnc1	1%	-7%	-7%	-6%	17%	27%
COc1ccc(S(=O)(=O)N(CC(=O)NCc2ccco2)c2ccccc2)cc1	.	6%	-6%	-18%	-20%	?
CCOC(=O)C1=C(C)NC(C)=C(C(=O)OCC)C1c1ccc([N+](=O)[O-])s1	?	9%	-1%	-28%	-8%	13µM*
CCOc1ccc(-n2c(C)c(C(C)=O)c3cc(OCC(N)=O)ccc32)cc1	13µM*	0%	1%	11%	5%	0%
CC(C)Cc1nc(N2CCOCC2)c(C#N)c2c1COC(C)(C)C2	10µM*	-14%	-2%	?	1%	.
CN(C)C(CNc1ccc(S(C)(=O)=O)cc1[N+](=O)[O-])c1ccccc1 (stereo not given)	-16%	4%	8%	8%	5%	-17%
C[C@H](NC(=O)c1nc[nH]c1C(=O)N[C@@H](CCCCNC(=O)OC(C)(C)C)C(=O)OC(C)(C)C)c1ccccc1	10µM*	3%	1%	?	125%	?
O=C(Nc1cc(S(=O)(=O)N2CCOCC2)ccc1N1CCCCC1)c1ccc(Cl)cc1	13µM*	.	-4%	?	-9%	8.3µM*
Cc1ccc2cc(/C=N/NC(=O)CN3CCCCC3)c(Cl)nc2c1	59%	-2%	3%	-12%	3%	2%
COc1ccccc1C1(O)CCN(CC(=O)Nc2nc(-c3ccccc3)cs2)CC1	-2%	-13%	2%	10µM*	21%	-19%

Bioassay records: PubChem BioAssay, National Center for Advancing Translational Sciences (NCATS)
